Screening results (PubChem)
Hits are enriched below; roughly 19% of the tested compounds scored in any of these assays.
ELG1 DNA repair: inhibitors of ELG1-dependent DNA repair in HEK293T cells; AID 504467; 330,000 compounds, 2.3% hits; HEK293T ELG1-luciferase reporter, luminescence, 16 h; DNA damage induced by 5-fluorouridine; Potency, µM (top dose mostly 46.1 µM), inactives show top-dose activity change, negative = inhibition, usual class: inhibitors; note: potency is the fitted concentration of half-maximal effect; nearly all actives have a fitted effect of over 55% in size
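DMSO vehicle served as the neutral condition. Each well held 2,000 cells given 5-fluorouridine plus compound; after 16 hr at 37 °C/5% CO2, ONE-Glo was added and luciferase measured 30 min later.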
IL1B secr inh: inflammasome signaling inhibition, IL-1 beta readout | 360,000 compounds, 4.7% hits | AID 743279 | activity change, % at 57.5 µM | THP-1 LPS/ATP IL-1B secretion, AlphaLISA, 16 h; active compounds read low; in the data active = activity change below about -50%; inconclusive = mostly about -30% to -49%
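Secreted IL-1B measured by AlphaLISA bead assay after 16 h compound exposure of THP-1 cells; compounds (final up to 57.5 uM) added 1 h before LPS (250 ng/mL) and ATP (1.25 mM) stimulation; lower signal means less secretion.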
DT40 TDP1 CPT: growth inhibition of DT40 Tdp1-/-;hTDP1 cells with camptothecin (screen for TDP1 inhibitors). chicken DT40 Tdp1-/-;hTDP1 cells + 20 nM CPT, ATP luminescence, 48 h. Potency, µM (highest dose often 46.2 µM), for inactives: at the highest dose activity change, negative = growth inhibition, hits mostly inhibitors. 420,000 compounds, 12% hits; note: potency is the fitted concentration of half-maximal effect; nearly all actives have a fitted effect of over 55% in size
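Chicken DT40 Tdp1-/- cells complemented with human TDP1, 400 cells/well, exposed to compounds plus 20 nM camptothecin for at least 48 h at 37 C; viability read as ATP content by CellTiter-Glo luminescence.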
HT1080 IDH1KD tx: kills HT-1080 cells with IDH1 knockdown; HT-1080 IDH1 knockdown viability, ATP luminescence, 48 h; Potency, µM (titrated, usually from 46.1 µM), without a hit: top-dose activity, negative = toxicity, most hits filed as cytotoxic; 360,000 compounds, 2% hits;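 note: potency is the fitted concentration of half-maximal effect; 0% = DMSO wells and -100% = cell-free medium wells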
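In this qHTS, HT-1080 cells depleted of IDH1 are exposed for 48 h at 37 °C to compound titrations. Toxicity is scored from CellTiter-Glo luminescence, with DMSO as full viability and medium alone as none.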
HT1080-NT tox: kills 2HG-producing HT-1080-NT fibrosarcoma cells; HT-1080-NT fibrosarcoma viability, CellTiter-Glo ATP luminescence, 48 h; Potency, µM (series often up to 46.1 µM), without a hit: at the highest dose activity, negative = less viability, hits mostly cytotoxic; 360,000 compounds, 1.6% hits;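 note: NT is the 2HG producing partner of a matched IDH1 knockdown line; potency is the fitted concentration of half-maximal effect; 0% = DMSO-treated cells and -100% = media-only wells without cells; nearly all actives have a fitted effect of over 55% in size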
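Compounds were tested in concentration-response format on HT-1080-NT cells for 48 hours at 37 degrees C. Cell viability came from CellTiter-Glo luminescence; curves were classified by r2, response magnitude and activity.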
DT40 TDP1 no CPT: qHTS for Inhibitors of human tyrosyl-DNA phosphodiesterase 1 (TDP1): qHTS in cells in absence of CPT; DT40 Tdp1-/- hTDP1 cells, no CPT, ATP luminescence, 48 h; Potency, µM (series often up to 46.2 µM), without a hit: at the highest dose activity change, negative = growth inhibition, hits mostly inhibitors; 420,000 compounds, 15% hits; AID 686978, 2013; note: potency is the fitted concentration of half-maximal effect; nearly all actives have a fitted effect of over 55% in size
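A cellular qHTS used chicken DT40 cells lacking endogenous Tdp1 but carrying stably transfected human TDP1. Compounds were applied without camptothecin, and cell growth kinetics were judged by ATP-dependent luminescence after ≥48 hr.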
* = called active by the depositor; ? = inconclusive; · = no result given; [ ] = another dose, or the depositor's remark. Unless noted, calls come from the whole dose curve; as a rule, active = well fitted curve in the direction sought with a large enough effect; inconclusive = small, poorly fitted or top-dose-only effect, or another doubt; inactive = no such curve, though single readings can be large; an effect the other way counts as inactive or inconclusive. Unless noted, % is set by controls: 0 for no effect and ±100 for the full control effect.

SMILES	ELG1 DNA repair	IL1B secr inh	DT40 TDP1 CPT	HT1080 IDH1KD tx	HT1080-NT tox	DT40 TDP1 no CPT
CC(C)(C)C(c1nc2ccccc2[nH]1)n1c(-c2ccsc2)nc2ccccc21 (stereo not given)	·	-52.6*	?	?	?	?
O=S(=O)(NCC(Nc1ccc(Cl)cc1)c1ccccc1)c1ccccc1 (stereo not given)	-8.9%	-92.0*	?	?	?	16.4µM*
O=C(CNS(=O)(=O)c1ccc(Br)cc1Cl)OCC(=O)c1ccc[nH]1	5.6%	5.4	2.2%	13.7%	4.2%	-21.4%
CC(=O)c1cc(-c2ccccc2)n(CCC(=O)NCc2cccs2)c1C	12.0%	-17.5	6.3%	-0.8%	0.8%	-5.7%
CSCC(=O)N1CCCC(N2CCN(c3cccc(C(F)(F)F)c3)CC2)C1 (stereo not given)	-10.2%	-0.2	-27.7%	-4.5%	0.2%	?
CNC(=O)Cn1nc(-c2ccc(Cl)cc2)c2ccccc2c1=O	-0.3%	12.0	21.9%	5.5%	13.1%	17.8%
O=C(CNC(=O)OCc1ccccc1)NC1CCCCCC1	-2.7%	-1.7	7.9%	3.7%	0.4%	3.8%
COc1ccc(C(=O)c2sc3nc(-c4ccc(F)cc4)ccc3c2N)cc1	·	·	-22.8%	·	·	-13.4%
COc1cc(C(=O)NC2CCN(C)CC2)ccc1Nc1ncc2c(n1)N(CCc1ccccc1)CCC(=O)N2C	·	-4.5	23.1µM*	?	?	14.6µM*
Cc1ccc(CNC(=O)CCc2c(C)c3cc4c(C)coc4cc3oc2=O)cc1	·	·	16.4µM*	·	·	?
CC1(Cc2ccccc2OC(F)(F)F)C(=O)Nc2ccc(-c3ccsc3)cc21 (stereo not given)	·	-17.0	?	-8.0%	?	18.4µM*
C/C(=N\NC(=O)c1csc(C)c1C)c1ccco1	?	-15.8	10.3µM*	-1.9%	-8.7%	20.6µM*
CCOC(=O)C1(CCc2ccccc2)CCN(Cc2nccn2CC)CC1	?	6.0	?	?	?	18.4µM*
COCCCn1c(=N)c(C(=O)NCC2CCCO2)cc2c(=O)n3cccc(C)c3nc21 (stereo not given)	?	6.0	-12.8%	-3.2%	0.7%	?
NC(CO)c1csc(NC(=O)Nc2cccc(Cl)c2)n1 (stereo not given)	·	-0.1	-6.6%	2.2%	-19.9%	-14.2%
Cc1cc(C(=O)NNc2c(Cl)cccc2Cl)no1	-1.1%	4.2	0.7%	7.1%	-2.9%	?
O=C(Nc1ccc(F)cc1)N1CCC(c2nc3c(nnn3Cc3ccccc3Cl)c(=O)[nH]2)CC1	?	-73.8*	?	-29.5%	-27.6%	?
O=C(NCc1ccco1)C1CCCN1C(=O)Nc1ccc(Br)cc1 (stereo not given)	-3.2%	1.0	-13.4%	19.6%	?	-15.0%
CCCCCn1c(=O)[nH]c2cc(C(=O)N3CCN(c4cccc(Cl)c4)CC3)ccc2c1=O	·	·	10.3µM*	·	·	?
c1ccc(-c2nc(-c3ccco3)n3ccccc23)cc1	-25.0%	-92.2*	10.3µM*	-21.9%	-28.8%	?
COc1ccc(S(=O)(=O)N2CCCCC2)cc1NC(=O)c1ccc2ccccc2n1	-10.3%	-3.5	14.6µM*	13.5%	15.9%	13µM*
Cc1cccc(C(=O)NCC(c2ccc3c(c2)OCO3)N2CCOCC2)c1 (stereo not given)	·	·	?	·	·	23.1µM*
CN(CCc1ccc(Cl)c(Cl)c1)CC(O)COc1ccc(NS(C)(=O)=O)cc1 (stereo not given)	·	·	18.4µM*	·	·	23.1µM*
CC1CCCC(NC(=O)COC(=O)c2cc3ccccc3oc2=O)C1C (stereo not given)	?	4.8	?	2.9%	-3.0%	0.8%
CCOc1nc(Nc2ccc(F)cc2)nc(N2CCN(c3ccc(OC)cc3)CC2)n1	?	-17.4	?	-1.5%	-1.8%	14.6µM*
SMILES	ELG1 DNA repair	IL1B secr inh	DT40 TDP1 CPT	HT1080 IDH1KD tx	HT1080-NT tox	DT40 TDP1 no CPT
Cn1c(N)c(S(=O)(=O)N2CCN(c3ccccc3F)CC2)c(=O)n(C)c1=O	-1.2%	11.5	-16.6%	-3.6%	2.4%	2.9%
COCCn1c(SCC(=O)Nc2cc(C)on2)nc2c(c1=O)SCC2	-5.8%	3.5	7.1%	0.8%	1.9%	-28.5%
Cc1ccc2nc(NC(=O)c3ccc(OCC4CCCO4)cc3)sc2c1 (stereo not given)	?	-109.9*	13µM*	7.31µM*	-22.7%	14.6µM*
O=S(=O)(c1cccc(Cn2nnc(-c3ccccc3)n2)c1)N1CCOCC1	?	15.3	23.1µM*	-2.5%	-11.1%	20.6µM*
Cc1cc(C(=O)Nc2ccc(F)cc2C)n(-c2ccccc2)n1	5.8%	-10.5	?	5.6%	2.6%	?
CCSC1(SCC)N=C(N)C2(C#N)C(c3ccccc3)NC(C)=C(C)C12C#N (stereo not given)	10.8%	8.4	0.2%	7.3%	4.1%	-9.1%
Cc1nnc(NC(=O)CSc2ccc(-c3ccccn3)nn2)s1	11.7%	·	·	·	·	·
CCOC(=O)C(=CNc1cc(C)nn1-c1ccc(Cl)cc1)C(=O)OCC	?	1.8	23.1µM*	-20.5%	-20.6%	?
CN(C(=O)c1ccc(F)cc1)c1ccc(OCC(=O)Nc2ccccc2C(=O)O)cc1	?	22.9	-18.8%	2.1%	1.7%	?
COc1cc(Cl)c(C)cc1NC(=O)CC1CCCC1	6.7%	-3.9	8.8%	0.0%	-5.9%	-21.7%
Cc1ccc([C@@H]2CC(=O)[C@@H]3CN(S(=O)(=O)c4ccc(C)cc4)[C@H](c4cccc(Cl)c4)C[C@@H]3N2S(=O)(=O)c2ccc(Cl)cc2)cc1	·	12.1	5.3%	8.2%	1.4%	-24.9%
CCN(CC)S(=O)(=O)c1ccc(S(=O)(=O)N2CCC(N3CCCCC3)CC2)cc1	-0.4%	17.1	4.0%	8.0%	15.2%	-11.0%
O=C(CSc1nnc2ccccn12)NC(=O)c1ccccc1Cl	0.0%	0.0	-16.4%	-4.0%	-3.0%	3.2%
COc1ccc(-c2cc(OC(=O)c3cccc(Cl)c3)c3c(C)oc(C)c3c(=O)c2)cc1	·	·	25.9µM*	·	·	?
O=C(NCc1ccccc1)c1ccc(CNS(=O)(=O)c2ccc(Br)cc2)cc1	·	·	-23.2%	·	·	-8.8%
Clc1cccc(-c2nc3ccccn3c2Nc2ccc3c(c2)OCCO3)c1	·	·	?	·	·	8.2µM*
